Screen size: about 7,900 compounds; about 400 (5.1%) showed an effect of 50% or more. This is one part of a sample in which strong results are shown more often than they occur.

The record followed here is paper PMC9574860, “Chemical Toolkit for PARK7: Potent, Selective, and High-Throughput” (Journal of Medicinal Chemistry, 2022).

Parkinson's disease protein 7 (PARK7/DJ1), sequence (Q99497 whole entry, looked up, the tested form may be a part): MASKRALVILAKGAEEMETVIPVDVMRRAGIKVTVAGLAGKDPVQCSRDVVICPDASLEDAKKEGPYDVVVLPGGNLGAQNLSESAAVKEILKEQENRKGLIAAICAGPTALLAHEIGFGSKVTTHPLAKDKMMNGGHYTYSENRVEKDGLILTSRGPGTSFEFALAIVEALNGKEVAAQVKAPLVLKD

In the test the target is Parkinson's disease protein 7 (PARK7/DJ1) (human, UniProt Q99497). The test can be described thus: primary screen, percent inhibition; read as competition with a fluorescent probe by fluorescence polarization; higher = more effect of the substance. The conditions noted are these: 100 µM. The procedure:
The screen was conducted using the conditions as described above in 1536-well plates (Corning 3724) with a reaction volume of 8 μL per well. The compound library containing 7887 covalent fragments was purchased at Enamine Ltd. and received as 100 mM DMSO stocks in 384 well LDV Echo plates (Labcyte LP-0200). Stock solutions of 0.26 μM PARK7 and 80 nM JYQ-107 were prepared. Using a Labcyte Echo550 acoustic dispenser, 8 nL of the DMSO stock solution of the library compounds was transferred from the source plates into the empty 1536-well screening plates to obtain a 100 μM final compound concentration. Next, PARK7 (6 μL, final concentration 0.2 μM) was dispensed using a Biotek MultiflowFX liquid dispenser and incubated for 2 h, followed by dispensing the probe JYQ-107 (2 μL, final concentration 20 nM). After 2 h incubation, the FP signal was recorded on a BMG Labtech PHERAstar plate reader (λex/em 480/520 nm). The relative loss of FP signal compared with reference controls was used to calculate the remaining enzyme activity.
Consider `O=C1CCc2cc(C(=O)CCl)ccc2N1`, for which the Inhibition % was determined as 52.8%.

For the molecule `Cc1c(NC(=O)c2cccnc2S)cnn1CCC(C)C`, the Inhibition % came out at 3.61%. The figure for `Cc1nc(C)c(C(=O)CCl)o1` is 95.2%; for `COc1ccc2[nH]c(CCCCl)nc2n1.Cl` it is 23.2%. The figure for `C=CC(=O)N1CCC(c2nc(C(F)(F)F)c[nH]2)CC1` is 0.0839%. The figure for `O=C(O)CC1CC(=O)N1` (stereo not drawn) is 65.7%; for `Cc1cc(=O)oc2cc(OCC3CO3)ccc12` (stereo not drawn) it is 7.44%. With `C=CC(=O)N1CCN(S(=O)(=O)CC)CC1`, the Inhibition % stood at 11.7%. Then `C=CC(=O)Nc1cc(CC(C)(C)C)nn1C`, with 8.54%; and `CC(c1ccc(F)c(F)c1)N(C)C(=O)CCl` (stereo not drawn), with 92.5%. The figure for `CC(=O)Nc1c(C)cc(C)c(C(=O)CCl)c1C` is 14%. Then `O=C(CCl)NCC1CCOC1` (stereo not drawn), with 8.14%.

`Cl.O=C(CCl)N1CCN(Cc2ccccc2)CC1`: the Inhibition % is recorded as 7.64%. The figure for `O=S(=O)(F)c1ccc(S(=O)(=O)Nc2ccccn2)cc1` is 5.71%; for `O=c1onc(-c2ncccn2)n1Cc1ccccc1F` it is 1.26%; for `C=CC(=O)N1CCN(c2ccccc2F)CC1` it is 7.53%. On to `N#Cc1ccn(-c2ccccc2)n1`, for which the Inhibition % is reported as 6.25%. The figure for `Cc1cc(C(=O)Cn2cnc(C#N)n2)c(C)s1` is 2.94%; for `C=CC(=O)NCCc1nc2ccc(F)cc2n1C` it is 3.72%. As to `CC1CC1C(=O)N1CCCC(CS(=O)(=O)F)C1` (stereo not drawn), the Inhibition % is reported as 71.5%. Then `C=CC(=O)N1CCc2nc(-c3ccccc3)sc2C1`, with 16.7%; and `Sc1ncccc1Cl`, with 2.79%; and `NC(=O)CCc1ccc(C(=O)CCl)cc1`, with 82.5%. Then `N#Cc1ccnc(C(=O)O)c1`, with 1.71%; and `O=C(CCl)N1CCOC(c2ccc(F)cc2)C1` (stereo not drawn), with 95.3%. Take `N#Cc1ccc(N2CCc3sccc3C2)cn1`: the Inhibition % is recorded as 27.1%. In the case of `O=C(O)Cc1ccc(NC(=O)CCl)cc1`, the Inhibition % is given as 43.8%. The figure for `O=C(CCl)Nc1ccc(C(=O)O)cc1` is 25.9%. `C=CCNC(=O)C(C#N)=Cc1cc(F)ccc1F`: the Inhibition % turned out to be 6.92%.

With `Cc1ccc(NC(=O)C(C#N)=Cc2cn(C)cn2)c(C)c1`, the Inhibition % was 10.3%.

For the molecule `O=C(CCl)Nc1ccc(Cl)cc1`, the Inhibition % came out at 60.3%. Then `O=C(CCl)N(C1CCCCC1)C1CCS(=O)(=O)C1` (stereo not drawn), with 1.27%; and `O=C(CCl)Nc1ccc(-c2ccccc2)cc1`, with 4.3%.

With `O=C(O)CCN1C(=O)CSC1=O`, the Inhibition % is 13%. As for `O=C(O)c1coc(C(=O)CCl)c1`, the Inhibition % is listed as 96.1%. Then `CC1CC(Sc2nnc(-c3ccco3)o2)C(=O)O1` (stereo not drawn), with 1.96%. `CC1(C)OB(CC2CC3(CCOCC3)C2)OC1(C)C`: the Inhibition % turned out to be 3.09%. Then `N#CC(=Cc1ccc(Cl)cc1)C(=O)Nc1ccncc1`, with 2.9%. For the molecule `O=C(CCl)Nc1cc2ccccc2cc1C(=O)O`, the Inhibition % was found to be 66.3%.
